test system: PPARg DBDmut IVT, anti-PPARg (DBD mutation: PPARg1 K132A/R137A, NR concentration 270 nM); test: PBM binding z-score (relative to random genomic background probes); higher = stronger binding; sequences stand for … in GC…GCGATTGACAGCGTAGAATGAAGG
In short: (§1)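 Antibodies against each partner of ligand-free nuclear receptor dimers (one per run) detected binding on custom Agilent 4×180K protein-binding microarrays after 1 h incubation. The double-stranded probes had 34-nt variable regions carrying direct-repeat seeds, single-nucleotide variants, half-site ablations and random human genomic background sequences. Binding z-scores, from regression-normalized fluorescence, use the random background probes as reference.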

For CAAGCTAGGTCAAGAGGTCAAAGTCCGCTTCCCG, which PBM binding z-score is on record?
The PBM binding z-score was -0.534.

How did the PBM binding z-score turn out when TTACCAAGGTGAAAGGTCGTTGAGGCACGCCTTG was run?
Its PBM binding z-score is 2.27.

How did the PBM binding z-score turn out when CCTGCTAGGTCTATGGTCAGCTAAAGCAGCTCGC was run?
Its PBM binding z-score is -1.11.

Which PBM binding z-score does the source give for AGTCATAGTTCACTAGGTAACGTAAGATTCAGCT here?
Its PBM binding z-score is 0.768.

With ACTAGTTGGTAAGCTGAGGTCACACACAATTCGG as the sequence, how does the PBM binding z-score read?
The PBM binding z-score was 0.246.

How did the PBM binding z-score turn out when GCTGCTAGGTCAGGTTGGTCGGCTAACGGGTACG was run?
Its PBM binding z-score is -0.788.

How did the PBM binding z-score turn out when CCTACTGGGCCAAGGTCTTTGATCAGTCAAAGCA was run?
Its PBM binding z-score is -1.46.

ATATGAAGGTTATCGGGTCATTCAGTTTGCGCAT was tested. Which PBM binding z-score did it give?
The PBM binding z-score was 1.48.

How did the PBM binding z-score turn out when GCTGCTAGGTCAGGTTGGTCTGCTAACGGGTACG was run?
Its PBM binding z-score is -0.998.

Which PBM binding z-score does the source give for CTCGAAAGGTCGGTTGAGGTGAGTAAACGGATAA here?
The PBM binding z-score was -0.255.

Which PBM binding z-score does the source give for CGTCGGAGGACAGAAGGTCAGAGCTGTCCGCTTT here?
The PBM binding z-score was -2.14.

Which PBM binding z-score does the source give for AGTCAAAGTTCACGAGGTAACGTAAGATTCAGCT here?
The PBM binding z-score was 0.67.

Which PBM binding z-score does the source give for ATATGTAGCTTAAGGGTCATTCAGGTTGGTTCGC here?
Its PBM binding z-score is 0.663.

With CCGACTGGGCCATTCAGAGGTCATTGATCATATG as the sequence, how does the PBM binding z-score read?
Its PBM binding z-score is -0.8.

Which PBM binding z-score does the source give for ATCTCTAGGTAAAGTTCAGCGAAAGATCGATAGA here?
Its PBM binding z-score is 1.53.

With CGTCCAAGGTCAGCAGGTCACTGAAAGCGACGTG as the sequence, how does the PBM binding z-score read?
Its PBM binding z-score is -1.07.

TAGCCTAGGTCAGATCGGGGCAGTATACGCTATA was tested. Which PBM binding z-score did it give?
Its PBM binding z-score is -0.613.

How did the PBM binding z-score turn out when CGTCCAAGGTCAACAGGTCAGTGAAAGCGACGTG was run?
Its PBM binding z-score is 0.0079.

For CGTCAAAGTTCAACTAAGTTAACGTAAAGCACGC, which PBM binding z-score is on record?
Its PBM binding z-score is 1.78.

TCTAGGAGGACACGAAGGTCAGAGCTTTCCAGAG was tested. Which PBM binding z-score did it give?
Its PBM binding z-score is -1.05.

With AGTCAAAGTTCACGACGAGGTAACGTAAAGCACG as the sequence, how does the PBM binding z-score read?
Its PBM binding z-score is 1.24.

Which PBM binding z-score does the source give for CAAACTAGGTCACGAAAGGTCAACGTCGAATGAC here?
The PBM binding z-score was 4.43.

For AGTCAAATTTCACTAGGTAACGTAAGATTCAGCT, which PBM binding z-score is on record?
The PBM binding z-score was 0.824.

CGAACTAGGTCAGAACAGGACAGTTAAGGATGAT was tested. Which PBM binding z-score did it give?
The PBM binding z-score was 1.83.

How did the PBM binding z-score turn out when GATACAGAGTCAGCTAGAGGCCAGAGTATGGAAA was run?
The PBM binding z-score was -0.534.

Which PBM binding z-score does the source give for CCCCGGAGGACAGAAGGTCAGAGCTGTCCGCTTT here?
The PBM binding z-score was -1.93.

How did the PBM binding z-score turn out when AGTCCAAGTTCACTAGGTAACGTAAGATTCAGCT was run?
The PBM binding z-score was 0.63.

Which PBM binding z-score does the source give for CGTCAAAGCTCAACTAAGGTAACGTAAAGCACGC here?
The PBM binding z-score was -0.108.

How did the PBM binding z-score turn out when TTACGAAGGTGAAAGGTCGTTGATGCACGCCTTG was run?
The PBM binding z-score was 0.212.

How did the PBM binding z-score turn out when CATACAGGGTCCGCTAGGCCAGAGTAGGGACGGC was run?
The PBM binding z-score was -0.456.

CCTACTGGGCCATTCAGAGGTCATTGATCATATG was tested. Which PBM binding z-score did it give?
The PBM binding z-score was 0.818.

With ATCGAATGGTCGAAGGTGAGTATACCCACCCGAA as the sequence, how does the PBM binding z-score read?
The PBM binding z-score was 0.223.

Which PBM binding z-score does the source give for TAGCCTAGGACATGCGGGCCAGTATAGTGTCGGC here?
The PBM binding z-score was -0.53.

How did the PBM binding z-score turn out when GCTGCTAGGTCAGGATGGTCAGCTAACGGGTACG was run?
Its PBM binding z-score is -0.66.

CCTCGGAGGACAGAAGGTCAGATCTGTCCGCTTT was tested. Which PBM binding z-score did it give?
The PBM binding z-score was -1.55.

ATCTCTAGGTAAAGTTCATTGAAAGATCGATAGA was tested. Which PBM binding z-score did it give?
Its PBM binding z-score is 2.

CAGCCTAGGTGAGGGCCAGTATAGGAGGAACGTT was tested. Which PBM binding z-score did it give?
Its PBM binding z-score is -1.52.

GCTGCTAGGTCAGGTTGGTCAACTAACGGGTACG was tested. Which PBM binding z-score did it give?
Its PBM binding z-score is -0.77.

CGTCGGAGGACAACAGGAGGTCAGAGCTGCCAGA was tested. Which PBM binding z-score did it give?
The PBM binding z-score was -1.4.

test system: PPARg homodimer (NR concentration 180 nM); test: as above
In short: as §1

For CAAGCTAGGTCAAGAGGTCAAAGTCCGCTTCCCG, which PBM binding z-score is on record?
The PBM binding z-score was 7.12.

Which PBM binding z-score does the source give for TTACCAAGGTGAAAGGTCGTTGAGGCACGCCTTG here?
The PBM binding z-score was 2.82.

For CCTGCTAGGTCTATGGTCAGCTAAAGCAGCTCGC, which PBM binding z-score is on record?
Its PBM binding z-score is -0.133.

With AGTCATAGTTCACTAGGTAACGTAAGATTCAGCT as the sequence, how does the PBM binding z-score read?
Its PBM binding z-score is 1.27.

How did the PBM binding z-score turn out when ACTAGTTGGTAAGCTGAGGTCACACACAATTCGG was run?
The PBM binding z-score was 2.25.

How did the PBM binding z-score turn out when GCTGCTAGGTCAGGTTGGTCGGCTAACGGGTACG was run?
The PBM binding z-score was 0.576.

How did the PBM binding z-score turn out when CCTACTGGGCCAAGGTCTTTGATCAGTCAAAGCA was run?
The PBM binding z-score was 0.00705.

How did the PBM binding z-score turn out when ATATGAAGGTTATCGGGTCATTCAGTTTGCGCAT was run?
The PBM binding z-score was 2.47.

Which PBM binding z-score does the source give for GCTGCTAGGTCAGGTTGGTCTGCTAACGGGTACG here?
Its PBM binding z-score is 0.673.

CTCGAAAGGTCGGTTGAGGTGAGTAAACGGATAA was tested. Which PBM binding z-score did it give?
The PBM binding z-score was 0.98.

For CGTCGGAGGACAGAAGGTCAGAGCTGTCCGCTTT, which PBM binding z-score is on record?
Its PBM binding z-score is 1.33.

How did the PBM binding z-score turn out when AGTCAAAGTTCACGAGGTAACGTAAGATTCAGCT was run?
Its PBM binding z-score is 2.91.

For ATATGTAGCTTAAGGGTCATTCAGGTTGGTTCGC, which PBM binding z-score is on record?
Its PBM binding z-score is 2.61.

For CCGACTGGGCCATTCAGAGGTCATTGATCATATG, which PBM binding z-score is on record?
Its PBM binding z-score is 3.14.

For ATCTCTAGGTAAAGTTCAGCGAAAGATCGATAGA, which PBM binding z-score is on record?
Its PBM binding z-score is 1.49.

For CGTCCAAGGTCAGCAGGTCACTGAAAGCGACGTG, which PBM binding z-score is on record?
Its PBM binding z-score is 5.36.

TAGCCTAGGTCAGATCGGGGCAGTATACGCTATA was tested. Which PBM binding z-score did it give?
Its PBM binding z-score is -0.167.

For CGTCCAAGGTCAACAGGTCAGTGAAAGCGACGTG, which PBM binding z-score is on record?
The PBM binding z-score was 5.41.

With CGTCAAAGTTCAACTAAGTTAACGTAAAGCACGC as the sequence, how does the PBM binding z-score read?
Its PBM binding z-score is 2.97.

With TCTAGGAGGACACGAAGGTCAGAGCTTTCCAGAG as the sequence, how does the PBM binding z-score read?
The PBM binding z-score was 0.55.

How did the PBM binding z-score turn out when AGTCAAAGTTCACGACGAGGTAACGTAAAGCACG was run?
Its PBM binding z-score is 4.

How did the PBM binding z-score turn out when CAAACTAGGTCACGAAAGGTCAACGTCGAATGAC was run?
Its PBM binding z-score is 6.55.

Which PBM binding z-score does the source give for AGTCAAATTTCACTAGGTAACGTAAGATTCAGCT here?
Its PBM binding z-score is 0.334.

With CGAACTAGGTCAGAACAGGACAGTTAAGGATGAT as the sequence, how does the PBM binding z-score read?
The PBM binding z-score was 1.49.

For GATACAGAGTCAGCTAGAGGCCAGAGTATGGAAA, which PBM binding z-score is on record?
Its PBM binding z-score is -0.64.

How did the PBM binding z-score turn out when CCCCGGAGGACAGAAGGTCAGAGCTGTCCGCTTT was run?
The PBM binding z-score was 1.56.

With AGTCCAAGTTCACTAGGTAACGTAAGATTCAGCT as the sequence, how does the PBM binding z-score read?
The PBM binding z-score was 0.72.

For CGTCAAAGCTCAACTAAGGTAACGTAAAGCACGC, which PBM binding z-score is on record?
The PBM binding z-score was 0.191.

For TTACGAAGGTGAAAGGTCGTTGATGCACGCCTTG, which PBM binding z-score is on record?
The PBM binding z-score was 1.39.

For CATACAGGGTCCGCTAGGCCAGAGTAGGGACGGC, which PBM binding z-score is on record?
The PBM binding z-score was -0.436.

Which PBM binding z-score does the source give for CCTACTGGGCCATTCAGAGGTCATTGATCATATG here?
The PBM binding z-score was 2.59.

For ATCGAATGGTCGAAGGTGAGTATACCCACCCGAA, which PBM binding z-score is on record?
The PBM binding z-score was 0.138.

For TAGCCTAGGACATGCGGGCCAGTATAGTGTCGGC, which PBM binding z-score is on record?
The PBM binding z-score was -1.04.

With GCTGCTAGGTCAGGATGGTCAGCTAACGGGTACG as the sequence, how does the PBM binding z-score read?
The PBM binding z-score was 0.599.

Which PBM binding z-score does the source give for CCTCGGAGGACAGAAGGTCAGATCTGTCCGCTTT here?
The PBM binding z-score was 1.35.

How did the PBM binding z-score turn out when ATCTCTAGGTAAAGTTCATTGAAAGATCGATAGA was run?
Its PBM binding z-score is 2.58.

For CAGCCTAGGTGAGGGCCAGTATAGGAGGAACGTT, which PBM binding z-score is on record?
Its PBM binding z-score is -0.00134.

GCTGCTAGGTCAGGTTGGTCAACTAACGGGTACG was tested. Which PBM binding z-score did it give?
The PBM binding z-score was 0.891.

With CGTCGGAGGACAACAGGAGGTCAGAGCTGCCAGA as the sequence, how does the PBM binding z-score read?
The PBM binding z-score was 2.42.

— the supplement of paper PMC6555819
